The record followed here is PubChem BioAssay (Tox21).

Inconclusive results are not listed. A number with no mark means an inactive call. Activity calls are given as the source filed them. The call rests on the fitted dose curve.
On the % scale 0 is the no-effect control and ±100 the full control effect; potency means the concentration at half of the fitted maximal effect.

The target in this test is Peroxisome proliferator-activated receptor gamma (Homo sapiens) (UniProt P37231). Put plainly: qHTS assay to identify small molecule antagonists of the peroxisome proliferator-activated receptor gamma (PPARg) signaling pathway (AID 743191). Further: nearly all actives have a fitted effect of over 30% in size. As to conditions: HEK293H PPARg-UAS-bla, beta-lactamase ratio, antagonist, 17 h; series mostly up to 62.6 µM; ratio activity, negative = inhibition: at the top concentration. The source says: U.S. Tox21 Program National Center for Advancing Translational Sciences [NCATS] NIH Chemical Genomics Center [NCGC] U.S. Environmental Protection Agency [EPA] National Institutes of Environmental Health Sciences [NIEHS] National Toxicology Program [NTP] U.S. Food and Drug Administration [FDA] Tox21 Assay Overview: The peroxisome proliferator-activated receptors (PPARs) are lipid-activated transcription factors of the nuclear receptor superfamily with three distinct subtypes namely PPAR alpha, PPAR delta (also called PPAR beta) and PPAR gamma (PPARg). All these subtypes heterodimerize with Retinoid X receptor (RXR) and these heterodimers regulate transcription of various genes. PPAR-gamma receptor (glitazone receptor) is involved in the regulation of glucose and lipid metabolism. To identify the compounds that inhibit PPAR-gamma signaling, GeneBLAzer PPAR gamma UAS-bla HEK293H cell line (Invitrogen, Carlsbad, CA, USA) containing a beta-lactamase reporter gene under control of an Upstream Activator Sequence (UAS) was used to screen the Tox21 compound library.
Peroxisome proliferator-activated receptor gamma (Homo sapiens), sequence (P37231 whole entry, looked up): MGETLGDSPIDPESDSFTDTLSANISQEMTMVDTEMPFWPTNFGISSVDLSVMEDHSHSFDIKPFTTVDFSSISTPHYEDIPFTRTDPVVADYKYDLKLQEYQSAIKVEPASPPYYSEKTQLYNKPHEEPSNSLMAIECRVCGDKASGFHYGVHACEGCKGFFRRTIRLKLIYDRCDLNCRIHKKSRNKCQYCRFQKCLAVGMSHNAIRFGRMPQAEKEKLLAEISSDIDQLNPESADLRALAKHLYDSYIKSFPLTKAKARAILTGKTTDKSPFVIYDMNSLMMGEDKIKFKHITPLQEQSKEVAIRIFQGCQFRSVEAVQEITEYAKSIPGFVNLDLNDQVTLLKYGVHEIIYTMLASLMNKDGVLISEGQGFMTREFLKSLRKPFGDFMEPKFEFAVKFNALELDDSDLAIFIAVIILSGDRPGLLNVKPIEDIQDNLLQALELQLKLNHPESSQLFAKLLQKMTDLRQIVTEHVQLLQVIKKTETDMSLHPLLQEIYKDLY
Tox21 Assay Protocol Summary: PPARg-bla cells were dispensed at 3000 cells/6uL/well in 1536-well black wall/clear bottom plates using a Multidrop Combi (Thermo Fisher Scientific, Waltham, MA) dispenser. After the assay plates were incubated at 37C and 5% CO2 for 5 h, 23 nL of compounds dissolved in DMSO, positive controls or DMSO only was transferred to the assay plate by a Pintool station (Kalypsys, San Diego, CA). The assay plates were incubated at 37C for 17 h. After 1 uL of LiveBLAzerTM B/G FRET substrate was added using a Bioraptr Flying Reagent Dispenser (FRD) workstation (Beckman Coulter, Indianapolis, IN, USA), the plates were incubated at room temperature for 1 h, and fluorescence intensity was measured by an Envision plate reader (PerkinElmer, Shelton, CT).
On the technique in general: In qHTS, concentration-response curves come from the screen itself.
On to `CCOC(=O)c1ccccc1C`, for which the “ratio activity, negative = inhibition” value is -5.86%.

Take `COc1ccccc1N=Nc1c(S(=O)(=O)O)cc2cc(S(=O)(=O)O)cc(NC(C)=O)c2c1O`: the “ratio activity, negative = inhibition” value is 9.28%.

For `CCOC(=O)N1CCC(n2c(=O)[nH]c3cc(Cl)ccc32)CC1`, the “ratio activity, negative = inhibition” value is -11%.

For `Oc1ccc(Nc2ccccc2)cc1`, the Potency is 19.5 µM (active).

For the compound `CN1C(=O)CC(C)(c2ccccc2)C1=O` (stereo not given), the “ratio activity, negative = inhibition” value is 9.2%.

Turning to `CCCCCCCCCCCC[N+](C)(C)CC(=O)[O-]`, the “ratio activity, negative = inhibition” value is 4.83%.

As for `CC(C)CCCC(=O)O`, the “ratio activity, negative = inhibition” value was 6.42%.

Turning to `COC(OC)(C(=O)c1ccccc1)c1ccccc1`, the “ratio activity, negative = inhibition” value is 13.2%.

`CCCCCCCCSCCO`: the “ratio activity, negative = inhibition” value is 9.67%.

Take `CC1=C(/C=C/C(C)=C\C=C\C(C)=C\C(=O)O)C(C)(C)CCC1`: the “ratio activity, negative = inhibition” value was 6.39%.

For the compound `CCCCCCCCCCCCCCC[C@H](O)[C@@H](N)CO`, the “ratio activity, negative = inhibition” value was -25.2%.

Consider `O=[N+]([O-])c1cccc(S(=O)(=O)NCCNS(=O)(=O)c2cccc([N+](=O)[O-])c2)c1`, for which the “ratio activity, negative = inhibition” value was -12.5%.

As for `CC(=N\O)/C(C)=N/O`, the “ratio activity, negative = inhibition” value is -2.59%.

Consider `C=CCNc1nc(NCC=C)nc(N2CCN(C(c3ccc(F)cc3)c3ccc(F)cc3)CC2)n1`, for which the “ratio activity, negative = inhibition” value was 0.624%.

`CCOC(=N)CC(=O)OCC`: the “ratio activity, negative = inhibition” value is 3.94%.

For `Cc1oncc1C(=O)Nc1ccc(C(F)(F)F)cc1`, the Potency entry is “inactive”.

As for `c1cnc2c(n1)CCCC2`, the “ratio activity, negative = inhibition” value is 9.23%.

On to `CC1CC(O)CC(C)(C)C1` (stereo not given), for which the “ratio activity, negative = inhibition” value was -1.45%.

`CCCCCCCC/C=C\CCCCCCCC(=O)OC`: the “ratio activity, negative = inhibition” value is -4.55%.

On to `C[Si](NC1CCCCC1)(NC1CCCCC1)NC1CCCCC1`, for which the “ratio activity, negative = inhibition” value is -2.29%.

For `CCCOC(=O)c1ccc(C(=O)OCCC)nc1`, the “ratio activity, negative = inhibition” value was 7.25%.

On to `Cc1nc2ccccn2c(=O)c1CCN1CCC(C(=O)c2ccc(F)cc2)CC1`, for which the “ratio activity, negative = inhibition” value is 10.8%.

As for `CC(C)(C)CC(C)(C)c1ccc(OCCO)cc1`, the “ratio activity, negative = inhibition” value is -0.0629%.

In the case of `CC(=O)CC(c1ccc([N+](=O)[O-])cc1)c1c(O)c2ccccc2oc1=O` (stereo not given), the “ratio activity, negative = inhibition” value is -6.91%.

On to `NC(=O)Nc1ccc(Cl)cc1`, for which the “ratio activity, negative = inhibition” value is 17.1%.

With `[O]=[Bi]`, the ratio activity, negative = inhibition is 6.53% [at 5.95 µM].

With `O=S(=O)(c1ccccc1)c1ccc(Cl)cc1`, the “ratio activity, negative = inhibition” value is -17.4%.

Regarding `Cc1occc1C(=O)Nc1ccc(C(=O)N2CCC(F)(F)/C(=C\C(=O)N3CCC(N4CCCCC4)CC3)c3ccccc32)cc1`, the “ratio activity, negative = inhibition” value is -14.2% [at 29.1 µM].

Take `OC(CCCN1CCCCC1)(c1ccccc1)c1ccccc1`: the “ratio activity, negative = inhibition” value is -15%.

Regarding `CC1=NN(c2ccc(C(=O)O)cc2)C(=O)C1`, the “ratio activity, negative = inhibition” value was 0.236%.

With `CCCCCC=CCC=CCCCCCCCC(=O)OCC`, the Potency was 29.8 µM (active).

Regarding `CCOC(=O)OCC`, the “ratio activity, negative = inhibition” value was 4.84% [at 81.1 µM].

For `CC(C)C(=O)O`, the “ratio activity, negative = inhibition” value is -3.43%.

Regarding `COC(=O)c1cc(S(N)(=O)=O)ccc1OC`, the “ratio activity, negative = inhibition” value was 3.22%.

In the case of `CN1Cc2cc(C(=O)N3CCC(C4CCNCC4)CC3)ccc2N[C@@H](CC(=O)O)C1=O`, the “ratio activity, negative = inhibition” value is 19.3%.

As for `CCCC1C(CC)=CC(CC)=CN1c1ccccc1` (stereo not given), the “ratio activity, negative = inhibition” value was -18.9%.

As for `CCCOCCOCCO`, the “ratio activity, negative = inhibition” value is -7.02%.

As for `O=Cc1c(Cl)cccc1Cl`, the “ratio activity, negative = inhibition” value is 14.8% [at 81.1 µM].

For the compound `O=C(Nc1ccc([N+](=O)[O-])cc1)Nc1ccc([N+](=O)[O-])cc1`, the “ratio activity, negative = inhibition” value is -10.4%.

Turning to `CC(=O)Nc1ccccc1C`, the “ratio activity, negative = inhibition” value is 9.69% [at 81.1 µM].
